# Results from PubChem BioAssay AID504332 (National Center for Advancing Translational Sciences (NCATS), 2011).
# The campaign covered roughly 350,000 compounds. About 31,000 (8.9%) were called active. Inconclusive results (about 15%) are left out. The call rests on the fitted dose curve; in most records, active means well fitted inhibition curve with a large enough effect; inconclusive means small, poorly fitted or top-dose-only effect; inactive means no such curve, though single readings can be large or run the other way. Only a selection was taken, and actives are over-represented in it overall.
# Target: Histone-lysine N-methyltransferase EHMT2 (Homo sapiens) (UniProt Q96KQ7)
# Experiment: qHTS Assay for Inhibitors of Histone Lysine Methyltransferase G9a; further: nearly all actives have a fitted effect of over 75% in size
# Conditions: G9a H3K9 monomethylation, AlphaScreen, 2 h; series mostly up to 59 µM; activity, negative = inhibition: at the top concentration
# Summary of the method: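 AlphaScreen detection with an anti-monomethyl H3K9 antibody quantified product after a 2 h room-temperature reaction containing 500 nM biotinylated H3K9 peptide, 20 µM SAM and 20 nM enzyme, which had been preincubated 15 min with compound.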
# On the % scale 0 is the no-effect control and ±100 the full control effect; potency means the concentration at half of the fitted maximal effect.
# Histone-lysine N-methyltransferase EHMT2 (Homo sapiens), sequence (Q96KQ7 913-1193 limits assumed): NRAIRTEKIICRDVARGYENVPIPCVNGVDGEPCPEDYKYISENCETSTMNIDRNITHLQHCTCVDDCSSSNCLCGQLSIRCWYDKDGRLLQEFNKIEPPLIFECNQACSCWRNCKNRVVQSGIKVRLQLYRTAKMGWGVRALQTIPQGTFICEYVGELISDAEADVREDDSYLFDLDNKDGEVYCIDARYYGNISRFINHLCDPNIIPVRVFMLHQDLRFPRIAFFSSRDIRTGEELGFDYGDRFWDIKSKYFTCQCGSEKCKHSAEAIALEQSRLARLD
Compound,"activity, negative = inhibition",Potency
Cc1ccc(C)c(N2CCN(C(=O)Cn3ncc4c(=O)oc5ccc(C)cc5c43)CC2)c1,-1.95% (inactive),–
Cc1ccc(NC(=O)CN(C)C(=O)c2cccc(S(=O)(=O)N3CCCC3)c2)cc1,-8.22% (inactive),–
O=C(c1cccs1)N1CCN(C(=O)N2CCOCC2)CC1,24.4% (inactive),–
c1ccc(CC2CCN(c3nc4ccccc4n4cnnc34)CC2)cc1,26.6% [at 12.7 µM] (inactive),–
O=C(Nc1ncccc1O)c1ccc(C(=O)c2ccccc2)cc1,-9.21% [at 0.501 µM] (inactive),–
CCC[C@H]1CCCC/C=C\CCCC(=O)OCCN1C(=O)OC(C)(C)C,5.32% [at 2.33 µM] (inactive),–
Cc1ccc(C)c(CNC(=O)c2cc3ccccn3n2)c1,-1.14% (inactive),–
Fc1ccc(-c2nc(Nc3cccc(Cl)c3)nc3c2COc2ccccc2-3)cc1,-3.69% (inactive),–
CSc1nc(Nc2ccc(F)cc2)cc(-c2ccccc2)n1,18.2% (inactive),–
Cc1ccccc1CCNC(=O)C1CCN(c2nc3ccccc3nc2C(F)(F)F)CC1,6.11% (inactive),–
CCOc1ccc(-n2c(SCC(=O)NCc3ccccc3)nc3n[nH]c(C)c3c2=N)cc1,37.3% (inactive),–
O=C(O)c1ccccc1-c1ccccc1C(=O)NCCc1ccccc1,15.9% [at 102 µM] (inactive),–
COc1ccc(-n2c(-c3ccc(OC)c(OC)c3)n[nH]c2=S)cc1,–,5.62 µM (active)
CC(C)(C)OC(=O)N[C@H](C(=O)OC(C)(C)C)c1ccc(Br)cc1,2.34% [at 0.501 µM] (inactive),–
COc1ccc(C2CC(=O)Nc3c2c(=O)nc2c(C)cccn32)cc1OC (configuration not stated),-13.1% (inactive),–
Cc1cc(C)c2oc(C(=O)Nc3c(C(=O)Nc4ccccc4)oc4ccccc34)cc(=O)c2c1,-28.2% (inactive),–
CN1CCN(CCCCOc2cccc3ccccc23)CC1,26.3% [at 2.33 µM] (inactive),–
O=C1/C(=C/c2coc3ccc(O)cc3c2=O)SC(=S)N1c1ccccc1,-31.3% [at 12.7 µM] (inactive),–
CS(=O)(=O)c1ccc2c(c1)SC1=NC(=O)/C(=C/c3ccco3)C(=N)N12,–,50.1 µM (active)
CCS(=O)(=O)Nc1ccc(C2=NN(S(=O)(=O)c3ccc(F)cc3)C(c3ccco3)C2)cc1 (configuration not stated),–,79.4 µM (active)
CCN1C(=O)[C@H]2[C@@H](c3ccc(SC4CCCCC4)c(OC)c3)N[C@@](Cc3ccccc3)(C(=O)OC)[C@H]2C1=O,20.9% [at 2.33 µM] (inactive),–
O=C(O)CCc1nc2cc(Cl)ccc2n(Cc2ccccc2)c1=O,–,50.1 µM (active)
O=C(NC1(C(F)(F)F)N=C(c2ccccc2)N(C2CCCCC2)C1=O)c1ccccc1F (configuration not stated),-8.07% (inactive),–
O=C(Nc1ccc2c(c1)nc1n2CCCCC1)c1cc(S(=O)(=O)N2CCOCC2)ccc1Cl,14.4% [at 102 µM] (inactive),–
COc1ccc(S(=O)(=O)N2CCOCC2)cc1NC(=O)CSc1cc(C)ccc1C,3.19% [at 0.501 µM] (inactive),–

Compound,"activity, negative = inhibition",Potency
CN=C1S/C(=C\c2c(OC)cc(OC)cc2OC)C(=O)N1C,-4.41% [at 102 µM] (inactive),–
CC(=O)c1c(-c2ccccc2)c2ccccc2[nH]c1=O,-27.3% [at 102 µM] (inactive),–
CCC(=O)Nc1nnc(S(=O)(=O)N(CC(C)C)c2ccccc2)s1,25.7% [at 102 µM] (inactive),–
COc1ccc(C2=NN(C(=O)CSc3nnnn3C)C(c3ccco3)C2)cc1 (configuration not stated),-3.31% (inactive),–
Brc1ccc2nc(N3CCCC3)sc2c1,5.39% [at 102 µM] (inactive),–
O=C(CCc1nc(CN2CCN(S(=O)(=O)c3ccc(F)cc3)CC2)no1)N1CCCCC1,-32.6% (inactive),–
CC[n+]1c(C)n(-c2ccccc2)c2ccc(NC(C)=O)cc21,–,14.1 µM (active)
CCC(=O)c1ccc(OC(=O)/C=C/c2cc(OC)c(OC)c(OC)c2)cc1,10.6% [at 102 µM] (inactive),–
COC(=O)c1c(C)oc2ccc(N(C(=O)Oc3ccccc3)S(=O)(=O)c3ccccc3)cc12,-0.954% (inactive),–
NS(=O)(=O)c1ccc(Nc2nc(-c3ccccc3)cs2)cc1,–,44.7 µM (active)
CN1/C(=C\C=C2\N=C(c3ccc(F)cc3)OC2=O)C(C)(C)c2ccccc21,–,4.47 µM (active)
Cc1ccc(CSCC2Nc3ccc(C(=O)N4CCN(c5ccc(F)cc5)CC4)cc3NC2=O)cc1 (configuration not stated),–,2.24 µM (active)
COc1cc(Cl)c(C)cc1NC(=O)CCc1nc2cccnc2n1Cc1cccs1,-19.7% (inactive),–
N#Cc1c(C(F)(F)F)cc(-c2ccc(Cl)cc2)nc1SCC(=O)O,-33.3% [at 102 µM] (inactive),–
COc1ccc(-c2nc(CS(=O)(=O)CC(=O)NCc3cccc(Br)c3)c(C)o2)cc1,–,44.7 µM (active)
C/C(=N\Nc1ncc(Cl)cc1Cl)c1ccc(S(=O)(=O)NCc2ccco2)cc1,-15.6% (inactive),–
O=C(Nc1ccc(C2CC2(Cl)Cl)cc1)c1cccc([N+](=O)[O-])c1 (configuration not stated),5.58% [at 102 µM] (inactive),–
Cc1ccc(NC(=O)CSc2nc(=O)n(CCN(C)C)c3c2CCCC3)c(C)c1,6.7% [at 0.501 µM] (inactive),–
CC(CCCc1ccccc1)NC(=O)c1nn(-c2ccc(Cl)cc2)nc1CO (configuration not stated),0.317% (inactive),–
CCOC(=O)C1=C(CN2CCc3ccccc32)NC(=O)NC1c1cccc([N+](=O)[O-])c1 (configuration not stated),–,39.8 µM (active)
CCOc1ccc2nc(NCCNS(=O)(=O)c3ccccc3)c(C#N)cc2c1,–,50.1 µM (active)
COc1ccc(-c2cc(C(=O)NC(Cc3c[nH]c4ccccc34)C(=O)O)c(C)o2)cc1OC (configuration not stated),–,10 µM (active)
COc1cc(-c2nn3c(-c4cccc(C)c4)nnc3s2)cc(OC)c1OC,-23.6% [at 12.7 µM] (inactive),–
Cc1cc(C(=O)Nc2cccc(C(F)(F)F)c2)c2c(C)nn(-c3cccc(F)c3)c2n1,5.99% (inactive),–
Cc1nnc(SCC(=O)Nc2cccc(N)c2)n1-c1ccccc1,10.8% [at 102 µM] (inactive),–

Compound,"activity, negative = inhibition",Potency
Cc1cccc(OCc2ccc(C(=O)Nc3ccc(F)cc3)cc2)c1,16.2% (inactive),–
O=C(NCCOCc1ccc(Cl)cc1)c1ncn[nH]1,4.12% (inactive),–
COc1cc2c(cc1OC)[C@@H](Cc1cc(OC)c(OC)c(OC)c1)[N+](C)(CCCOC(=O)CC/C=C/CCC(=O)OCCC[N+]1(C)CCc3cc(OC)c(OC)cc3[C@H]1Cc1cc(OC)c(OC)c(OC)c1)CC2 (some centres not stated),6.96% [at 12.7 µM] (inactive),–
Cc1n[nH]c(=O)n1-c1ccc(C(C)C)cc1,50.3% [at 102 µM] (inactive),–
O=C(NCc1ccccc1Cl)c1ccc2c(=O)n(CC3CCCO3)c(=S)[nH]c2c1 (configuration not stated),56.4% [at 102 µM] (inactive),–
O=S(=O)(NC1CC1)c1ccc(Cl)cc1,12.4% [at 102 µM] (inactive),–
C/C(=N\NC(=O)COc1c(C)cccc1C)c1cccs1,26.6% [at 102 µM] (inactive),–
O=C1C=C(c2cccc(Cl)c2O)C[C@@H](c2ccc(F)cc2)C1,4.95% [at 0.501 µM] (inactive),–
Cc1ccc(Cl)cc1NC(=O)C(C)n1nnc2sc(-c3ccccc3)cc2c1=O (configuration not stated),–,1.12 µM (active)
CCOC(=O)c1cccc(NC(=O)c2cc(S(=O)(=O)N3CCCC(C)C3)cn2C)c1 (configuration not stated),-1.91% (inactive),–
CCOC(=O)C1=C(O)/C(=C/c2cc(C)n(-c3ccccc3)c2C)N=C1C,–,50.1 µM (active)
COC(=O)C1(C)NC(c2ccc(C)cc2)C2C(=O)N(c3ccc(F)cc3)C(=O)C21 (configuration not stated),7.54% [at 102 µM] (inactive),–
Cn1c(=O)c2c(nc(SCC(=O)Nc3ccc(F)cc3)n2Cc2ccc(Cl)cc2)n(C)c1=O,10.3% (inactive),–
Cc1ccc(C)c(Cn2c(C(=O)O)c(CNCc3cccs3)c3ccccc32)c1,-1.51% (inactive),–
Cc1ccc(CN(C(=O)c2ccccc2[N+](=O)[O-])c2ccccn2)cc1,-8.14% (inactive),–
COc1ccc(CCNc2ncnc3c2nnn3Cc2ccccc2)cc1,5.34% [at 102 µM] (inactive),–
CC1CCC(NC(=O)CNC(=O)c2ccc3ccccc3c2)CC1 (configuration not stated),5.09% [at 0.501 µM] (inactive),–
CC(C)=C1C2CCC1C1C(=O)N(NC(=O)c3ccco3)C(=O)C21 (configuration not stated),6.86% [at 102 µM] (inactive),–
COc1ccc(C2(C)NC(=O)N(CC(=O)c3ccc4c(c3)OCO4)C2=O)cc1 (configuration not stated),100% [at 102 µM] (inactive),–
COc1cc(OC)c(C(=S)N2CCCC2)cc1OC,10.9% [at 0.501 µM] (inactive),–
COc1ccc(-n2c(C)csc2=S)cc1,1.12% (inactive),–
Cc1ccsc1C(=O)OCC(=O)Nc1cccc(F)c1,19.6% [at 12.7 µM] (inactive),–
C=C1c2c(Cl)ccc(O)c2C(O)=C2C(=O)[C@]3(O)C(O)=C(C(N)=O)C(=O)[C@@H](N(C)C)[C@@H]3[C@@H](O)C12 (some centres not stated),–,7.94 µM (active)
COc1ccc(CCNC(=O)CCc2c(C)nc3c(c(C)nn3-c3ccc(C)c(C)c3)c2C)c(OC)c1OC,-1.62% (inactive),–
COc1ccc(NC(=O)CCN2CCN(CCO)CC2)cc1,7.3% (inactive),–

Compound,"activity, negative = inhibition",Potency
CC1CCN(S(=O)(=O)c2ccc3c(ccn3CCC(=O)NCc3ccc(N(C)C)cc3)c2)CC1,–,10 µM (active)
COc1ccc(CCNS(=O)(=O)c2cccc([N+](=O)[O-])c2)cc1,-4.51% [at 102 µM] (inactive),–
CCOc1ccc(C2C(C(=O)Nc3ccc(Cl)cc3)=C(C)Nc3nc(C(F)(F)F)nn32)cc1 (configuration not stated),-12% (inactive),–
CN(C)CCN(C(=O)C1CCCCC1)c1nc2cc3c(cc2s1)OCO3,–,70.8 µM (active)
Cc1cccc(NC(=O)N2CCC(CN3CCc4ccccc4C3)CC2)c1C,10.2% (inactive),–
COc1cccc(N2CC(NC(=O)/C=C\c3ccccc3)CC2=O)c1 (configuration not stated),2.58% (inactive),–
CCOc1ccc(C2CC(=O)c3c([nH]c(C(=O)OCc4ccccc4)c3C)C2)cc1 (configuration not stated),0.425% (inactive),–
NS(=O)(=O)c1ccc(CCNC(=O)CCCCCn2c(=O)[nH]c3ccccc3c2=O)cc1,7.65% (inactive),–
CC(=O)Nc1nc2ccccc2n1Cc1ccc(C)cc1,1.65% [at 102 µM] (inactive),–
COc1cccc(NC(C)=[N+](C)CCNS(=O)(=O)c2ccc(Cl)cc2)c1,–,15.8 µM (active)
CN1C(=O)/C(=C\c2cc(Br)cs2)c2ccccc21,–,10 µM (active)
CC(C)Oc1ccc(CNC(=O)C2CCN(c3nc4ccccc4n(C)c3=O)CC2)cc1,0.276% (inactive),–
CC(=O)Nc1cc(C(=O)O)ccc1S(=O)(=O)c1ccc(Cl)cc1,–,50.1 µM (active)
Cc1ccccc1OCC(=O)Nc1ccc2c(c1)ncn2C,-10.2% [at 0.501 µM] (inactive),–
COc1ccc(OC)c(NC(=O)C2CCN(S(=O)(=O)c3ccc(C)cc3)CC2)c1,-3.4% (inactive),–
COc1ccc(Nc2ncc(C(=O)Nc3cc(C)ccc3OC)c3ccccc23)cc1,-0.322% (inactive),–
COc1ccc(CNC(=O)c2cc3c(=O)[nH]c4ccccc4c3s2)cc1,10.3% (inactive),–
CC(=O)c1sc(N2C(=O)c3oc4ccccc4c(=O)c3C2c2ccc(C)cc2)nc1C (configuration not stated),–,2 µM (active)
CCOc1ccc(NC(=O)CSc2nc3c(c(=O)n2-c2ccccc2OC)SCC3)cc1,–,31.6 µM (active)
CN(C)c1ccc(/C=N/NC(=O)C(O)c2ccc(Br)cc2)cc1 (configuration not stated),-46.3% [at 102 µM] (inactive),–
Cn1c(N)c(C(=O)COC(=O)/C=C/c2cccc(C(F)(F)F)c2)c(=O)n(C)c1=O,28.8% [at 2.33 µM] (inactive),–
CC(CCO)Nc1nc2c([nH]1)c(=O)n(C)c(=O)n2C (configuration not stated),-11% (inactive),–
